Measurements reported in PubChem BioAssay (NCI).
About 83,000 compounds went through this panel and 20% of them were active in at least one assay; those are over-represented in the sample as a whole.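 Step 1: grow cells in 96-well plates. Step 2: add test compound at a single concentration. Step 3: incubate 48 h. Step 4: record percent growth.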 Calls of active or inactive are those of the source. How the source made its calls: active means growth percent below 10; inactive means the rest.

Key:
Experiment in all cases: NCI-60 one-dose screen, 48 h (100 = growth as untreated, 0 = no growth, -100 = all killed)
[1] = test system: HT29 colon; details: 10 µM unless noted
[2] = test system: SNB-75 CNS; details: 10 µM unless noted
[3] = test system: SNB-19 CNS; details: 10 µM unless noted
[4] = test system: U251 CNS; details: 10 µM unless noted
[5] = test system: PC-3 prostate; details: 10 µM unless noted
[6] = test system: UACC-62 melanoma; details: 10 µM unless noted
[7] = test system: LOX IMVI melanoma; details: 10 µM
[8] = test system: SK-MEL-28 melanoma; details: 10 µM unless noted
[9] = test system: SK-MEL-5 melanoma; details: 10 µM unless noted

Measured: growth

COc1cc(CC#N)c([N+](=O)[O-])cc1OC
inactive: [1] 108% | [2] 107% | [3] 109% | [4] 95.8% | [5] 101% | [6] 99.8% | [7] 102% | [8] 107%

CCCCCCCCNC(=O)C(C)C
inactive: [1] 95.5% | [2] 91.2% | [3] 101% | [4] 101% | [5] 94.9% | [6] 96% | [7] 98% | [8] 101%

C1Cc2onc(-c3noc4c3CCC4)c2C1
inactive: [1] 104% | [2] 116% | [3] 98.8% | [4] 106% | [5] 103% | [9] 102% | [6] 96.5% | [8] 111%

Cc1cc2c3ccc(C)[n+](C)c3ccc2n1C
active: [5] 8.69%
inactive: [1] 39.9% | [2] 67.6% | [3] 30.6% | [4] 12.4% | [9] 48.2% | [6] 78.9% | [7] 43.9% | [8] 86%

CCOC(=O)N[C@H]1CCc2cc(OC)c(OC)c(OC)c2-c2ccc(SC)c(=O)cc21
active: [1] 7.57%
inactive: [2] 44.3% | [3] 30.8% | [4] 17.1% | [5] 27.7% | [6] 39.9% | [7] 22.4% | [8] 60.1%

COc1ccc(C(=O)C(=O)c2ccccc2)cc1
inactive: [1] 107% | [2] 104% | [3] 100% | [4] 101% | [5] 104% | [9] 90.7% | [6] 99.2% | [7] 100% | [8] 110%

COc1ccc(-c2csc(NC(=O)Nc3nc(-c4ccc(OC)cc4)cs3)n2)cc1
inactive: [1] 104% | [2] 99.2% | [3] 96.6% | [9] 29.3% | [6] 81.3% | [7] 83.6% | [8] 99%

O=C(CCl)Nc1ccccc1SCc1cc(Cl)cc2c1OCOC2
active: [7] -76%
inactive: [1] 82.5% | [2] 73.9% | [3] 99.5% | [4] 88.9% | [5] 82.2% | [9] 63.3% | [6] 81.2% | [8] 94%

COc1ccc(C)cc1NC(=O)SC(C)C
inactive: [1] 104% [100 µM] | [2] 82.4% [100 µM] | [3] 99% [100 µM] | [4] 104% [100 µM] | [5] 96.7% [100 µM] | [9] 96.3% [100 µM] | [6] 87.5% [100 µM] | [8] 102% [100 µM]

NC(=O)N1CCOCC1
inactive: [1] 92.4% | [2] 66% | [3] 101% | [4] 107% | [9] 105% | [6] 104% | [7] 107% | [8] 106%

C=C1CC2(OC1=O)C(=O)N(C)c1ccc(I)cc12 (centres undefined)
active: [1] -74.7% | [4] 2.89% | [5] -76.6% | [9] -92% | [6] -61.2% | [7] -65.4% | [8] -93.6%
inactive: [2] 38.4% | [3] 64%

C[C@H](CCC[C@H](C)OS(=O)(=O)c1ccccc1)OS(=O)(=O)c1ccccc1
inactive: [1] 111% | [2] 88% | [3] 94.5% | [4] 108% | [5] 108% | [9] 114% | [6] 89.8% | [7] 101% | [8] 118%

O=C(O)CC1=CCCCC1
inactive: [1] 105% | [2] 89.6% | [3] 97.2% | [5] 96% | [9] 101% | [6] 98% | [7] 94.5% | [8] 95.5%

O=Cc1ccc(O)c(O)c1
inactive: [1] 105% | [2] 87.2% | [3] 86% | [4] 102% | [5] 82.9% | [9] 95.3% | [6] 98.2% | [7] 91.2% | [8] 92.4%

N=C(N)c1nn(C2OC(CO)C(O)C2O)c2nc[nH]c(=O)c12 (centres undefined)
inactive: [1] 11.7%
active: [2] 9.13% | [3] 5.88% | [5] -3.91% | [9] -97% | [7] -27.8% | [8] -53.9%

CCN1CCCC(N2c3ccccc3Sc3ccccc32)C1 (centres undefined)
inactive: [1] 89.3% | [2] 92.8% | [3] 110% | [4] 94.6% | [5] 97.4% | [9] 97% | [6] 104% | [7] 91.2% | [8] 105%

Cc1ccc(S(=O)(=O)Oc2ccc3sc4c(CO)ccc(NCCN(C)C)c4c(=O)c3c2)cc1
active: [1] -84.3% [100 µM] | [2] -92.1% [100 µM] | [3] -83.7% [100 µM] | [4] -74.7% [100 µM] | [9] -94.3% [100 µM] | [6] -95.5% [100 µM] | [8] -85.1% [100 µM]

Oc1cccc(CNC2CCCCC2)c1
inactive: [1] 100% | [2] 90.4% | [3] 95% | [4] 106% | [5] 99.8% | [9] 103% | [6] 96.5% | [7] 113% | [8] 110%
